This passage reports Potency results from PubChem BioAssay AID485297 (National Center for Advancing Translational Sciences (NCATS), 2010).

Hit rate of the full screen: of about 320,000 compounds, about 9,100 (2.8%) were called active. A call without a number means that no potency is given here. Another 3% or so got no clear call; they are omitted. Calls follow the shape of the dose curve; as a rule, active = well fitted activation curve with a large enough effect; inconclusive = small, poorly fitted or top-dose-only effect; inactive = no such curve, though single readings can be large or run the other way. The full list was thinned out, with actives kept by preference.
Potency is read from the fitted curve at half-maximal effect.

The experiment in a line: qHTS Assay for Rab9 Promoter Activators. Also: nearly all actives have a fitted effect of over 60% in size. The following applies: Huh7 Rab9 promoter-luciferase reporter, luminescence, 24 h; series mostly up to 9.22 µM. Put shortly:
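Quantitative HTS format; Huh7 Rab9-luciferase reporter cells (1500/well) receive compound 2 h post-plating, incubate 24 h at 37 °C, then get luciferase reagent for 10 min before luminescence reading.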
A general note: In qHTS, concentration-response curves come from the screen itself.
For the compound `CCN(CC(=O)Nc1ccc(NC(C)=O)cc1)C(=O)CSC(=S)N1CCCC1`, the Potency entry was “inactive”.
Turning to `CCCC(=O)N(CCN1CCOCC1)c1nc2ccc(OCC)cc2s1`, the Potency entry is “inactive”.
For the compound `O=c1c2cc(-c3ccccc3)sc2nc2n1N=C(c1cccs1)CS2`, the Potency is 1.12 µM (active).
For `O=C(NCC1CCCO1)c1ccc(S(=O)(=O)Nc2ccc(F)cc2)cc1` (centres undefined), the Potency result was “inactive”.
In the case of `COc1ccc(Cc2nc3ccc(C(=O)N4CCC(N(C)C)C4)cc3o2)cc1` (centres undefined) it was “inactive”.
In the case of `N#CC(=C1CCCC1)c1nc(-c2ccc(Cl)cc2)cs1` it was 3.16 µM (active); in that of `CCN(CC(=O)Nc1ccccc1C(F)(F)F)C(=O)C1CCN(C(=O)Nc2ccccc2)CC1`, “inactive”.
`CCN(CC(=O)NCc1ccc(Cl)cc1)C(=O)c1c(C)noc1C`: the Potency entry was “inactive”.
As for `COc1cc(/C=N\Nc2ccc([N+](=O)[O-])cn2)ccc1OCC(=O)O`, the Potency result was “inactive”.
The value for `Cc1ccc(-c2noc(CSc3nnc(-c4cccs4)n3C)n2)cc1` was “inactive”.
The value for `CN(Cc1cccs1)C(=O)CN1C(=O)c2ccccc2S1(=O)=O` was “inactive”.
Regarding `Cc1cc(C)nc(N/N=C/c2c(C)oc3ccccc23)n1`, the Potency result is “inactive”.
For `OC(c1nc2ccccc2[nH]1)C(O)C(O)C(O)c1nc2ccccc2[nH]1` (centres undefined), the Potency entry was “inactive”.
In the case of `CC(=O)Nc1ccc(SC[C@H](Cc2ccccc2)N2CC[C@@H](C)CCC2=O)cc1` it was “inactive”; in that of `CCCCc1ccc(NC(=S)NCCCN2CCOCC2)cc1`, “inactive”; in that of `Cc1ccc(OC(=O)c2c(C)nn(-c3ccccc3)c2C)cc1`, 3.16 µM (active).
In the case of `C[C@@H](NC(=O)c1nc[nH]c1C(=O)N1CCN(C(=O)OC(C)(C)C)CC1)c1ccccc1` it was “inactive”.
The value for `OC(COc1ccc(F)cc1Cl)CN1CCc2ccccc2C1` (centres undefined) was “inactive”; that for `C/C(=N\Nc1nc(Nc2ccccc2)nc(N2CCOCC2)n1)c1cccs1` was “inactive”; that for `CCOc1ccc(N/C=C/C(=O)c2cc(OC)c(OC)c(OC)c2)cc1` was “inactive”.
As for `Cc1cccc(Nc2nnc(SCC(=O)c3c(N)n(C4CC4)c(=O)[nH]c3=O)s2)c1C`, the Potency result was “inactive”.
For `Cc1ccc(NS(=O)(=O)c2ccc3c(c2)CC(=O)N3)cc1Cl`, the Potency result was “inactive”.
As for `COc1cc(/C=N/O)ccc1OCc1ccc([N+](=O)[O-])cc1`, the Potency was 2 µM (active).
In the case of `C=CCn1c(Oc2ccc(C(=O)OC)cc2)nc2c1c(=O)n(C)c(=O)n2C` it was “inactive”; in that of `Cn1c(SCC(=O)Nc2ccc(N3CCOCC3)cc2)nnc1C(F)(F)F`, “inactive”; in that of `O=C1C=C(c2ccnc3cc(Cl)ccc23)C[C@@H](c2ccc3c(c2)OCO3)C1`, “inactive”.
In the case of `CC(C)(C)C1C/C(=C/c2ccco2)C(=O)/C(=C/c2ccco2)C1` (centres undefined) it was “inactive”; in that of `O=C(CN1C(=O)NC2(CCOc3ccccc32)C1=O)NCc1ccc(F)cc1` (centres undefined), “inactive”; in that of `CCc1ccc(CN(C)C(C)C(=O)Nc2ccc(S(=O)(=O)N3CCCC3)cc2)cc1` (centres undefined), “inactive”.
